# Test results as given in PubChem BioAssay (NCI).
# This is part of a sample that, as a whole, favours compounds with a hit. Of some 83,000 tested, about 20% had one in any assay.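 The test compound was applied at a single concentration to cells in 96-well plates for 48 hours, and percent growth was recorded.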 Values without a mark were called inactive. Calls of active or inactive are those of the source. Rule for the calls: active = growth percent below 10; inactive = the rest.
# Key:
# Experiment in all cases: NCI-60 one-dose screen, 48 h (100 = growth as untreated, 0 = no growth, -100 = all killed)
# Conditions in all cases: 10 µM unless noted
# [1] = tested on: SK-MEL-2 melanoma
# [2] = tested on: EKVX NSCLC
# [3] = tested on: UO-31 renal
# [4] = tested on: TK-10 renal
# [5] = tested on: ACHN renal
# [6] = tested on: CAKI-1 renal
# [7] = tested on: A498 renal
# [8] = tested on: CCRF-CEM leukemia
# [9] = tested on: MOLT-4 leukemia
SMILES,growth [1],growth [2],growth [3],growth [4],growth [5],growth [6],growth [7],growth [8],growth [9]
O=c1c2ccccc2c(=O)c2c1sc1c(=O)c3ccc(O)cc3c(=O)c12,-60.2% (active),-57.7% (active),-52% (active),-95.4% (active),-77.3% (active),-68.5% (active),-98.3% (active),-23.3% (active),-40.1% (active)
CC1(C)C(N)=Nc2cc(OCCCN3Cc4ccccc4C3)c(OCC3CC3)cc21,108%,77.6%,58.6%,81.3%,96.6%,52.5%,92%,19.1%,36.1%
COc1ccc2nc(Cl)c(/C=C3\CC(c4ccccc4)=NN(c4ccccc4)C3=O)cc2c1,63.4%,67.7%,61.7%,78.6%,18.4%,14.5%,46.9%,96.9%,79.8%
CN1C(=O)/C(=C/c2ccc(C(=O)Nc3ncc(Cc4cccc(Cl)c4)s3)cc2)SC1=S,91.7%,55.9%,,56%,33.2%,26.3%,74.9%,69.3%,52.4%
COc1ccc(/C=C/C(=O)c2cc(OC)c(OC)c(OC)c2)cc1OCC(=O)Nc1nc2ccc(OC(F)(F)F)cc2s1,45.7%,62.1%,3.8% (active),-6.47% (active),-1.17% (active),9.57% (active),68.1%,20.4%,
C=Cc1cnc(Nc2ccc(OC)cc2)nc1NCCCNC(=O)C1CCC1,87%,56.8%,,26%,41.5%,14.4%,47.3%,28%,24%
Nc1ccc(-c2csc(-n3[nH]c(=O)ccc3=O)n2)cc1,109%,88.4%,84.1%,120%,99.5%,94%,103%,96.4%,87.6%
O=C1/C(=C/c2ccccc2F)CN(C(=O)C(Cl)Cl)C/C1=C\c1ccccc1F,-2.69% (active),-8.07% (active),-92% (active),-39.7% (active),-100% (active),-43.2% (active),-62.5% (active),1.7% (active),-10.7% (active)
CCC1S/C(=N\N=C(\C)c2cc3cc(Cl)ccc3o2)N(c2ccccc2)C1=O (stereo not drawn),299%,102%,145%,88%,103%,60.1%,22.2%,-53.2% (active),36.4%
O=C(CN1CCCCCC1)Nc1nc2ccc(NCc3ccc(Cl)cc3)cc2s1,109%,96.4%,,110%,88.7%,86.1%,110%,93%,92.4%
O=C1c2ccccc2C(=O)C1c1ccc(Br)cc1,106%,95.6%,82.6%,125%,97.1%,82.8%,85.5%,75.6%,101%
CC1CCN(C(=S)SCC(=O)NC(=O)c2ccccc2)CC1,102%,102%,92%,99.8%,112%,,99.6%,106%,93.6%
Cc1n[nH]c2ccc(Br)cc2c1=O,99.4%,110%,75.8%,104%,100%,103%,83.7%,89.2%,92.8%
CCCCNc1cc(-c2cn[nH]c2-c2cc(C)cc(OC)c2)nc(-c2cccnc2)n1,115%,88.3%,62.3%,97.2%,96.7%,66.2%,64.4%,84.7%,82.6%
CN1CCN(c2ccc3nc4c(nc3c2C(F)(F)F)C(=O)c2ncccc2C4=O)CC1,-34.5% (active),5.13% (active),-19.1% (active),80.3%,-44.2% (active),33.1%,-21.1% (active),5.71% (active),-36.4% (active)
N=c1c(S(=O)(=O)c2ccccc2)cc2c(=O)n3ccccc3nc2n1CC1CCCO1 (stereo not drawn),112%,107%,56.4%,114%,103%,85.2%,84.1%,109%,102%
Cc1c(Cl)cccc1C(=O)Nc1nc2c(s1)CN(C(=O)c1ccc(C(F)(F)F)cc1)CC2,49.9%,49.5%,44.4%,64.5%,25.3%,22.7%,-20.1% (active),16.5%,21.8%
O=C(NNc1cnccn1)c1nc2cc(F)ccc2n2cccc12,40.8%,17.9%,16.3%,40.5%,7.64% (active),7.11% (active),-42.1% (active),4.42% (active),5.91% (active)
Cc1nnc(-c2ccc3c(c2)nc(/C=C/c2ccccc2)n3C2CCCCC2)o1,82%,86.8%,58.2%,104%,54.7%,112%,97.8%,53.8%,43.4%

SMILES,growth [1],growth [2],growth [3],growth [4],growth [5],growth [6],growth [7],growth [8],growth [9]
CCCCCCCCCCCCCCCCCCOc1ccccc1CC(=O)NCC[N+]1(C)CCCCC1,64.5%,89.1%,76.2%,42.1%,93.6%,79.3%,66%,17.1%,9.62% (active)
COc1cccc(-c2cc(-c3cccc(Cl)c3)c(C#N)c(=O)[nH]2)c1,60.8%,90.4%,71.5%,95.9%,94.2%,,45.8%,28.2%,64.8%
CCN(CC)CCN1C(=O)c2c(c(C)c3c(oc4ccc(OC)cc43)c2C)C1=O,115%,101%,17.5%,94.3%,9.28% (active),95.8%,90.8%,90.2%,
O=C(Cc1ccc(NC(=O)c2cccc(Cl)c2)cc1)NCc1ccccc1,46.8%,72.8%,59.9%,64.3%,65%,52%,42.2%,22.7%,39.7%
COc1cccc(/C=N/NC(=O)c2ccccc2N2CCCC2)c1O,-7.25% (active),41.7%,30.4%,74.9%,31.1%,,67.1%,-14% (active),30.7%
COCCn1cc(-c2csc(-c3c[nH]c4ccc(Br)cc34)n2)c2cccnc21,35.9%,36.9%,27.8%,36.6%,27.2%,49.4%,26.7%,14%,8.87% (active)
COc1cc(/C=C2\CN(S(=O)(=O)c3ccccc3)C/C(=C\c3cc(CN4CCCCC4)c(O)c(OC)c3)C2=O)cc(CN2CCCCC2)c1O,104%,-36.4% (active),-96.6% (active),-38.8% (active),27.9%,-89.2% (active),95%,-2.62% (active),
CCOC(=O)c1c(C)nc2ccccc2c1/C=C/c1ccccc1,71.7%,63.6%,60.7%,92.5%,72.7%,59.5%,76%,45.8%,23.6%
CC1(C)OB(O)c2cc(-c3nc4ccc5[nH]ncc5c4c4c3CCCC4)ccc21,59.3%,71.8%,34.4%,73.4%,21.1%,20.8%,21.9%,50.2%,30.7%
Cc1ccc(CNc2ccc3nc(CCC(C)C)[nH]c3c2)cc1,107%,96%,68.6%,113%,99.3%,,97.1%,93.7%,81.4%
CN(C)CCCC1(c2ccc(F)cc2)OCc2cc(-c3ccc4cc[nH]c4c3)ccc21 (stereo not drawn),87.6%,61.6%,30.2%,92.9%,36.2%,30.4%,81.5%,33.2%,-8.83% (active)
C=C1C(=O)O[C@H]2[C@H]1CC/C(COC(=O)/C=C\C(=O)NCc1ccc(Cn3c(=O)sn(CCCl)c3=O)cc1)=C\CC[C@@]1(C)O[C@@H]21,85.8%,86.2%,79.9%,60.9%,44.2%,47.9%,132%,7.92% (active),35.1%
CNC(=O)c1cc(Oc2cccc3nc(NC(=O)Nc4cc(C(F)(F)F)ccc4Cl)ccc23)ccn1,119%,99.5%,105%,111%,101%,85.8%,109%,80.8%,89.5%
CC1CCN(C(=O)CCCl)c2ccccc21 (stereo not drawn),109%,144%,75.8%,95.7%,117%,119%,95.8%,104%,118%
C=C1C(=O)O[C@H]2[C@H]1CC/C(COC(=O)NCc1ccc(Cn3c(=O)sn(-c4ccc(C#N)cc4)c3=O)cc1)=C\CC[C@@]1(C)O[C@@H]21,84.8%,92.2%,75.9%,48.9%,79.5%,58.4%,120%,3.9% (active),30%
C=C(C)[C@@H]1CC[C@]2(COC(C)=O)CC[C@]3(C)[C@H](CC[C@@H]4[C@@]5(C)CCCN(C(C)=O)C(C)(C)[C@@H]5CC[C@]43C)[C@@H]12,61.3%,90%,77%,90.3%,27.9%,24.3%,108%,59.9%,-9.89% (active)
Cc1ccc(/C=C/C(=O)c2ccc(-n3cc(CN4CCN(c5cc6c(cc5F)c(=O)c(C(=O)O)cn6C5CC5)CC4)nn3)cc2)cc1,95.5%,96%,61.8%,104%,89.8%,69.8%,64.5%,84.3%,86%
CCN1C(=O)N(CC)C2C1NC(=S)N2/N=C/c1ccc(C(F)(F)F)cc1 (stereo not drawn),87.9%,81.6%,62.3%,95%,79%,37%,44.9%,80.2%,70.5%
